Measured values published in PubChem BioAssay (EPA / NIEHS).
Results filed as inconclusive are left out. The source made the active and inactive calls. The calls were made as follows: active = hit-call score of the fitted dose curve at least 0.9, where 1 is the maximum; inconclusive = response in the unintended direction; inactive = score below 0.9.

The compounds below were run against human Vitamin D Receptor (VDR), VDR (gene 7421) (UniProt P11473) (assay: ATG_VDR_TRANS: Attagene TRANS-FACTORIAL HepG2 Assay for human Vitamin D Receptor (VDR) (AID 2283022)).
human Vitamin D Receptor (VDR), VDR (gene 7421), sequence (P11473 whole entry, looked up, the tested form may be a part): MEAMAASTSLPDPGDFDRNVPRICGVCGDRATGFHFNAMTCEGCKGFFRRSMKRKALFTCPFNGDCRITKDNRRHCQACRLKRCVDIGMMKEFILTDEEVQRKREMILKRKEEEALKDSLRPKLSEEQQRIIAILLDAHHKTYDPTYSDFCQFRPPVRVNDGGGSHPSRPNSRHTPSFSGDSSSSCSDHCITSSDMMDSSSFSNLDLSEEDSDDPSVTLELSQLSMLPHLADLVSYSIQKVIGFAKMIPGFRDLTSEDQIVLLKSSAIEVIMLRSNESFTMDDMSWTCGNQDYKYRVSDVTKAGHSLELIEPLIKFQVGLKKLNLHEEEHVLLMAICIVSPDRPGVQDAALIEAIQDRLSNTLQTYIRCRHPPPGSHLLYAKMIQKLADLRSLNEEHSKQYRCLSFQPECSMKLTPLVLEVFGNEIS
Procedure, shortened: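 RT-PCR/capillary electrophoresis read-out of reporter mRNA induction in transiently transfected HepG2; 24 h dosing; chimeric NR-Gal4 (TRANS format); gain-of-signal fit against DMSO baseline.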

outcome, inactive:
CC(O)C1CCCCC1 (configuration not stated), C#CC(C)N(C)C(=O)Nc1ccc(Cl)cc1 (configuration not stated), CC(=O)O[C@@H]1C[C@@H]2CC[C@@]1(C)C2(C)C, COc1ccccc1N=Nc1c(S(=O)(=O)O)cc2cc(S(=O)(=O)O)cc(NC(C)=O)c2c1O, CCCCOCC, C=C(C)C1CC=C(C)C(=O)C1 (configuration not stated), FC(F)(F)COCC(F)(F)F, Cc1cc(S(=O)(=O)O)ccc1N=Nc1c(O)ccc2ccccc12, ClC(c1ccccc1)(c1ccccc1)c1ccccc1, CC(=O)O[C@H]1C[C@@H]2CC[C@@]1(C)C2(C)C, CCCCCCCCCCCCCC(=O)OCC(O)CO (configuration not stated), CC(C)=CCCC(C)CC(=O)O (configuration not stated)
